Measurements taken from PubChem BioAssay (NCI).
About 79,000 compounds went through this panel and 15% of them were active in at least one assay; those are over-represented in the sample as a whole. A number with no mark means an inactive call. Activity calls are given as the source filed them. Rule as the data show it: active = growth inhibition above about 70%; inactive = the rest.

Key:
[1] = NCI Yeast Anticancer Drug Screen. Data for the rad50 strain (AID 155);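 also: 0% = growth of vehicle-only cultures of the same strain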; details: S. cerevisiae rad50 strain growth inhibition, active compounds read high
In short: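 Compounds were tested on a yeast strain with an engineered DNA damage repair alteration; the reported value is growth inhibition normalised to vehicle treatment.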

[2] = NCI Yeast Anticancer Drug Screen. Data for the mec2-1 strain (AID 157); details: S. cerevisiae mec2-1 strain, active compounds read high
In short: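 Strain: mec2-1 (DNA repair/cell cycle alteration). Compound exposure, then growth measured; inhibition expressed relative to vehicle.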

[3] = NCI Yeast Anticancer Drug Screen. Data for the sgs1 mgt1 strain (AID 161);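 also: 0% = growth of cultures given vehicle only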; details: S. cerevisiae sgs1 mgt1 strain, active compounds read high
In short: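 Read-out: growth inhibition vs vehicle controls. Cells: mutant yeast strain deficient in DNA damage repair.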

[4] = NCI Yeast Anticancer Drug Screen. Data for the cln2 rad14 strain (AID 165);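 also: 0% = growth equal to vehicle treated cultures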; details: S. cerevisiae cln2 rad14 strain, active compounds read high
In short: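 Compounds are applied to the cln2 rad14 yeast strain, and growth is then compared with that of vehicle-treated cultures to give inhibition.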

[5] = NCI Yeast Anticancer Drug Screen. Data for the bub3 strain (AID 167); details: S. cerevisiae bub3 mutant strain, active compounds read high
In short: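 Growth of a checkpoint-deficient yeast mutant is measured after compound exposure. Values represent inhibition relative to vehicle.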

[6] = NCI Yeast Anticancer Drug Screen. Data for the mlh1 rad18 strain (AID 175); details: S. cerevisiae mlh1 rad18 strain growth inhibition, active compounds read high
In short: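 Read-out is yeast growth inhibition, calculated against vehicle-only controls. The compound was applied to a strain engineered with DNA damage repair alterations.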

[7] = at 5.0 µM (retest, dose inferred, filed as 0.5)
[8] = at 50.0 µM (retest, dose inferred, filed as 5.0)

Row | Compound | growth inhibition [1, 7] | growth inhibition [1, 8] | growth inhibition ([1]; at 50.0 µM) | growth inhibition [2, 7] | growth inhibition [2, 8] | growth inhibition ([2]; at 50.0 µM) | growth inhibition [3, 7] | growth inhibition [3, 8] | growth inhibition ([3]; at 50.0 µM) | growth inhibition [4, 7] | growth inhibition [4, 8] | growth inhibition ([4]; at 50.0 µM) | growth inhibition [5, 7] | growth inhibition [5, 8] | growth inhibition ([5]; at 50.0 µM) | growth inhibition [6, 7] | growth inhibition [6, 8] | growth inhibition ([6]; at 50.0 µM)
1 | CCCCCCCCCCCCCCSC(=NC)NC | 99% (active) | 99% (active) | 99.5% (active) | 99% (active) | 99% (active) | 99.8% (active) | 100% (active) | 99% (active) | 99.5% (active) | 99% (active) | 99% (active) | 98.9% (active) | 99% (active) | 99% (active) | 99.5% (active) | 98% (active) | 99% (active) | 99.4% (active)
2 | C[C-](O)O.O/C(=C\[C-](O)c1ccccc1)c1ccccc1.O/C(=C\[C-](O)c1ccccc1)c1ccccc1.[Nd+3] (configuration not stated) | 36% | 36% | 90.1% (active) | 36% | 36% | 92.7% (active) | 42% | 42% | 93.3% (active) | 21% | 21% | 88.7% (active) | 20% | 20% | 90.2% (active) | 30% | 30% | 85.9% (active)
3 | C/C(=C/c1ccccc1)C(=O)C1C(c2ccccc2)CC(O)C(C)C1c1ccccc1 (configuration not stated) | 11% | 86% (active) | 82.2% (active) | 1% | 81% (active) | 91.2% (active) | 10% | 86% (active) | 82.3% (active) | -4% | 89% (active) | 88.4% (active) | -5% | 82% (active) | 77.8% (active) | 16% | 90% (active) | 86.5% (active)
4 | CN(Cc1cnc2nc(N)nc(N)c2n1)c1ccc(C(=O)NC(CCC(=O)O)C(=O)O)cc1 (configuration not stated) | 2% | 5% | 37.2% | -16% | 79% (active) | 88% (active) | 9% | 53% | 45.8% | 0% | -10% | 1.4% | 1% | -6% | -9.7% | -19% | -9% | 25.1%
5 | O=C(OCC1OC(c2nn[nH]n2)C(OC(=O)c2ccccc2)C1OC(=O)c1ccccc1)c1ccccc1 (configuration not stated) | 17% | 61% | 19% | 4% | 56% | 30.4% | 19% | 80% (active) | 43.8% | 25% | 70% (active) | 45.9% | 17% | 80% (active) | 66% | 36% | 66% | -33.6%
6 | CC1=CC2C(O)(CC(CO)=CC3C4C(C)(C)C4(OC(=O)c4ccccc4)C(OC(=O)c4ccccc4)C(C)C32O)C1=O (configuration not stated) | 95% (active) | 96% (active) | 90.3% (active) | 96% (active) | 98% (active) | 91.7% (active) | 96% (active) | 97% (active) | 92% (active) | 73% (active) | 97% (active) | 88.3% (active) | 95% (active) | 96% (active) | 89.2% (active) | 97% (active) | 97% (active) | 88.6% (active)
7 | CC1=C(C(=O)Nc2ccccc2)C(c2cccc([N+](=O)[O-])c2)C(C(=O)Nc2ccccc2)=C(C)N1 | 4% | 30% | -7.95% | 1% | 63% | 26.1% | 4% | 30% | 19.1% | -2% | 24% | 4.75% | 6% | 75% (active) | 35.4% | -7% | 24% | 18.9%
8 | CCCCNC(C)(C)COC(=O)/C=C/c1ccc(OCCCC)cc1 | 6% | 79% (active) | 89.2% (active) | -2% | 47% | 56.2% | 3% | 86% (active) | 75.8% (active) | 3% | 79% (active) | 80% (active) | 4% | 75% (active) | 86.6% (active) | 0% | 81% (active) | 89.2% (active)
9 | Nc1nnc(-c2cc([N+](=O)[O-])cc([N+](=O)[O-])c2)o1 | -16% | -2% | 22.8% | -4% | -5% | 14.6% | -1% | 14% | 15.1% | 6% | 20% | -20.2% | 3% | 7% | -19.2% | -21% | 3% | 31.9%
10 | Nc1ccc(Cc2ccc(Cl)cc2)cc1 | -156% | 93% (active) | 99.2% (active) | -51% | 96% (active) | 99% (active) | -66% | 95% (active) | 99.3% (active) | -60% | 94% (active) | 97.9% (active) | -66% | 95% (active) | 98.8% (active) | -129% | 95% (active) | 99.2% (active)
11 | COc1ccccc1NC(=O)CC(=O)N1N=C(C)C(N=Nc2ccc(C(=O)O)cc2)C1=O (configuration not stated) | 2% | -1% | 0% | 0% | -2% | -4% | -4% | -20% | 2.65% | -2% | 7% | 27.9% | 1% | 16% | -1.05% | 1% | 1% | 2.3%
12 | CCOC(=O)C(=O)Nc1ccc(Cl)cc1Cl | -12% | -1% | -1.5% | -12% | -5% | -10.3% | -1% | -2% | -2.25% | 14% | 34% | -1.75% | 10% | -10% | 10.6% | 1% | 7% | 19.1%
13 | CCOC(=O)c1c(C)[nH]c(CO)c1C | -1% | 14% | 28.1% | 6% | 20% | 38% | 2% | 24% | 43.1% | 4% | 0% | 31.8% | 4% | 8% | 34% | -1% | 13% | 65.5%
14 | O=[N+]([O-])c1ccc(-[n+]2ccc3ccccc3c2)c([N+](=O)[O-])c1 | 14% | 78% (active) | 72.4% (active) | 8% | 80% (active) | 52.3% | 11% | 79% (active) | 82.4% (active) | 10% | 61% | 37.4% | 6% | 59% | 78% (active) | 40% | 90% (active) | 81.6% (active)
15 | O=C1OC2(Cc3ccccc31)c1ccccc1-c1ccccc12 | -5% | -1% | 20.8% | -4% | -11% | 25.9% | -6% | 38% | 41% | -5% | -15% | 17.6% | -10% | -7% | 9.45% | -19% | -9% | 27.8%
16 | Cc1cccc(/C=N/Nc2cc(C)c3ccccc3n2)n1 | 10% | 89% (active) | 96.8% (active) | 10% | 96% (active) | 89.2% (active) | 16% | 96% (active) | 97.8% (active) | 5% | 86% (active) | 82.3% (active) | -5% | 95% (active) | 93.6% (active) | 14% | 96% (active) | 82.8% (active)
17 | O=C(Nc1cc(Cl)cc(Cl)c1)OCCCl | 53% | 87% (active) | 90.8% (active) | 32% | 77% (active) | 93% (active) | 36% | 84% (active) | 93.8% (active) | 24% | 63% | 92% (active) | 41% | 88% (active) | 92.6% (active) | 53% | 93% (active) | 92.5% (active)
18 | COC(=O)c1nc(=S)[nH]c(C(=O)OC)c1C(=O)c1ccc2ccccc2c1 | 26% | 96% (active) | 94.5% (active) | 9% | 97% (active) | 71.5% (active) | 0% | 97% (active) | 93.3% (active) | 8% | 96% (active) | 25.8% | 13% | 98% (active) | 71.1% (active) | 16% | 98% (active) | 94.5% (active)
19 | Cc1ccc(N)c(Cc2c(O)ccc3ccccc23)c1 | 2% | 79% (active) | 98.2% (active) | 4% | 75% (active) | 98.7% (active) | 1% | 79% (active) | 98.8% (active) | -7% | 64% | 98.5% (active) | 0% | 66% | 98.7% (active) | 1% | 82% (active) | 98.6% (active)
